Screen size: about 60,000 compounds; about 370 (0.62%) were called active. What follows is part of a selection rich in actives, with near analogues and random picks from the rest. Unmarked numbers belong to inactive results. Rule as the data show it: active = inhibition above about 17%; inactive = the rest.
Each compound was assayed against Mitogen-activated protein kinase 10 (Homo sapiens) (UniProt P53779) (assay: inhibition of human JNK3 enzyme – biochemical, purified enzyme, primary screen (AID 746;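 also: 0% = DMSO and 100% = reference inhibitor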)). Settings: purified JNK3 kinase activity, HTS; at 8 µM; stronger effect = higher value.
Sequence of Mitogen-activated protein kinase 10 (Homo sapiens) (P53779 whole entry, looked up): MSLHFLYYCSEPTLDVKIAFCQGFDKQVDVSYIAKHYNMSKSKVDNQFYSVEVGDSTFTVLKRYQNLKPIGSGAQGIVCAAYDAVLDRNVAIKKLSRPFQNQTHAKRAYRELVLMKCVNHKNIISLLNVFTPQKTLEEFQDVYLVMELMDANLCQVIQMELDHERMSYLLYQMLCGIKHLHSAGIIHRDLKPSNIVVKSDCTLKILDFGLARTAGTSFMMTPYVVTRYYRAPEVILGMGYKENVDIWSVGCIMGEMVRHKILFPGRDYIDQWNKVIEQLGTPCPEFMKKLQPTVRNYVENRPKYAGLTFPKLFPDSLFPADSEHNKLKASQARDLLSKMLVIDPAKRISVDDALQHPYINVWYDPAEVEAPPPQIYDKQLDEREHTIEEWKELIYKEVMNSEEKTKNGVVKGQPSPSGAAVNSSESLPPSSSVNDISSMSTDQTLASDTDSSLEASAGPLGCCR

SMILES	inhibition
CCN(CC)S(=O)(=O)c1ccc2nc(CSc3nnnn3-c3ccc(O)cc3)[nH]c2c1	8.62%
CC1=C(C)CC2C(=O)N(c3cccc4ccccc34)C(=O)C2C1 (centres undefined)	0%
CCN(CC)P(=O)(/C(Cl)=C\Nc1c(C)n(C)n(-c2ccccc2)c1=O)N(CC)CC	4.4%
O=C1c2ccccc2-c2ncnc3c(N4CCOCC4)cc(N4CCOCC4)c1c23	-9.75%
CCOC(=O)N1CCN(S(=O)(=O)c2cc3c(cc2C)NC(=O)CO3)CC1	1.04%
COc1ccccc1NC(=O)CSc1nnc(Cn2nnc(-c3ccccc3)n2)n1-c1ccccc1	-0.28%
CC(CCc1ccccc1)NC(=O)c1ccc(Br)o1 (centres undefined)	3.4%
O=C(CCN1C(=O)c2ccccc2C1=O)Nc1ccncc1	0.63%
CCCc1[nH]nc2c1C(c1ccc(OC(=O)c3ccco3)cc1)C(C#N)=C(N)O2 (centres undefined)	6.15%
O=C(CSC1=NCCS1)Nc1nc(-c2ccccc2)cs1	0.48%
CCCn1c(SCC(=O)Nc2c(C)cccc2C)nnc1C(C)C	-2.91%
Clc1ccc(Cc2nnc(-c3cccs3)o2)cc1	2.19%
CC(=O)NC(C)(C)C1CC=C(C)/C(=N\O)C1 (centres undefined)	0.98%
CC(=O)c1c(C)n([O-])c2ccccc2[n+]1=O	-1.64%
Cn1cccc1Cc1nnc(SCC(=O)NCc2ccc3c(c2)OCO3)n1CCc1ccccc1	-1.11%
CSc1nc(C)nc2c1c(=O)n(C)c(=O)n2C	4.34%
O=C(C1CCC1)N1CCc2cc(S(=O)(=O)NCc3cccnc3)ccc21	-6.87%
COc1ccc(N2CCN(Cc3cc(=O)oc4ccc5ccccc5c34)CC2)cc1	11.2%
CCOC(=O)CC1C(=O)NCCN1C(=O)COc1ccc(Br)cc1C (centres undefined)	1.6%
Cc1ccc(CNC(=O)CCCNC(=O)c2ccc(Cl)cc2)n1C	10.2%
COc1ccc(-c2cc(C(=O)NC(C(=O)O)C(C)C)c(C)o2)cc1OC (centres undefined)	1.2%
CCOC(=O)CSc1nnc(NC(=O)c2cccc(S(=O)(=O)N3CCCCC3)c2)s1	-2.01%

SMILES	inhibition
COc1ccc(-c2nc3n(c2Br)CCC3)cc1	-4.37%
N#Cc1c(/N=C/N2CCCC2)oc(-c2ccccc2)c1-c1ccccc1	-3.67%
Cc1ccc2oc(=O)c3cnn(CC(=O)N4CCN(c5ccccn5)CC4)c3c2c1	37.2% (active)
Cc1ccnc(N2CCN(C(=O)CSc3nc4ccccc4nc3N3CCCCC3)CC2)c1	6.1%
CCc1ccccc1N(CC(=O)N1CCN(c2ccccc2F)CC1)S(C)(=O)=O	2.83%
Cc1ccc2oc(=O)c3cnn(CC(=O)N4CCCCCC4)c3c2c1	0.73%
COc1ccc(OC)c(C2N(c3ccccn3)C(=O)C3CCCN32)c1 (centres undefined)	1.09%
C=CCNc1nnc(SCC(=O)N2CCCCC2)c2ccccc12	-2.85%
CCCOc1ccc(C2c3c(oc4cc(C)c(C)cc4c3=O)C(=O)N2CCCN2CCOCC2)cc1 (centres undefined)	3.64%
CCCC(=O)NC(C)C(c1cccs1)N1CCN(c2ccccc2)CC1 (centres undefined)	0.41%
COc1ccc(-n2nc3c(c2NC(=O)Cc2cccc(C)c2)CS(=O)C3)cc1 (centres undefined)	1.83%
CCn1cc(C(=O)N2CCN(C3CCCCC3)CC2)c2cc(OC)c(OC)cc2c1=O	-1.36%
Cc1ccsc1CNn1cnnc1SCc1ccccc1F	-1.56%
NC(=O)CCCC1=NS(=O)(=O)c2ccccc2N1	11.7%
Cc1ccn2cc(-c3nonc3C)cc2c1	2.16%
C=CCNC(=O)CSc1nc2sc(C)c(C)c2c(=O)[nH]1	-0.43%
Cc1cccn2c(=O)c3cc(C(=O)N4COCC4(C)C)n(C)c3nc12	5.99%
O=C(CSCc1cccs1)N1CCCC1	5.67%
CCOC(=O)C1CCN(C(=O)Nc2ccc(Cl)cc2)CC1	3.13%
CCOC(=O)c1cc2sccc2n1Cc1ccc(C#N)cc1	4.65%
O=C(C1CCN(c2nnc(-n3cccc3)s2)CC1)N1CCc2ccccc2C1	-2.74%
Cc1ccc2nc3n(c(=O)c2c1)CCC3	-2.11%

SMILES	inhibition
Cc1cc(C(=O)O)c(S(C)(=O)=O)s1	0.82%
O=C(Nc1nsc(-c2ccccc2)n1)c1ccncc1	1.54%
OCCCN1c2ccccc2Nc2nnc(-c3ccccc3)cc21	31.6% (active)
O=C1NC(c2ccncc2)Nc2sc3c(c21)CCCC3 (centres undefined)	4.12%
Oc1ccc2nc(Cc3ccccc3)[nH]c2c1	5.45%
COC(=O)C(CC(=O)Nc1cc(C)ccc1C)Nc1ccccc1OC (centres undefined)	-2.33%
Cc1cc(C(=O)N2CCN(c3ccccn3)CC2)c(C)o1	2.54%
CCCCc1nc2ccccc2c(=O)n1NC(=O)c1c(O)c2cccc3c2n(c1=O)CC3	-6.2%
CCn1nc(C(=O)OCC(=O)N2c3ccccc3CC2C)c2ccccc2c1=O (centres undefined)	1.01%
COc1ccc(NC2CC(=O)N(C)C2=O)cc1 (centres undefined)	-1.99%
Cc1ccc2c(c1)C(O)(CC(=O)c1cccnc1)C(=O)N2 (centres undefined)	4.44%
CCCC(=O)Nc1ccc2c(c1)nc1n2CCSC1	-5.4%
Nc1nnc(C2CCCC2)s1	-0.19%
COc1ccc(C(=O)CSc2nccc(=O)[nH]2)cc1	-1.11%
Cc1cc2c(=O)n(C)c(SCC(=O)c3cc4ccccc4o3)nc2s1	-3.37%
CC(=O)c1sc2nc(SCC(=O)N3CCCCC3)[nH]c(=O)c2c1C	19.7% (active)
Cc1nc2c(-c3ccc(F)cc3)c(C)nn2c(C)c1CCC(=O)N1CCN(c2ccccn2)CC1	1.08%
CN(C)/C=C1/C(=O)Nc2ccccc21	-8.06%
Cc1cc(/C=N/n2cnnc2)c(C)n1-c1cccc(C(=O)O)c1	0.73%
O=C(NCCN1CCOCC1)c1c(F)c(F)c(F)c(F)c1F	7.3%

From PubChem BioAssay AID746 (The Scripps Research Institute Molecular Screening Center, 2007)
